Experimental findings from PubChem BioAssay AID977622 (Broad Institute, 2014) are described below.

Experiment [1] is described as follows: growth inhibition of wild-type GFP E. coli, dose response, h38 mutant RFP, cherry-pick (AID 977622). Particulars: activity change: E. coli mixed culture, total growth OD600 at 50 uM, at 50 µM.
Experiment [2] relates to E. coli h38 humanized mutant ribosome RFP fluorescence, mixed culture, 24 h. The experiment is described as above. The conditions noted are these: h38 mutant RFP at 50 uM; at 50 µM.

The campaign covered roughly 1,900 compounds. Fewer than 10 were called active. Roughly 39% stayed inconclusive and do not appear here.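 Rule for the calls: active = Green signal of the normal strain falls at least twice as much as red signal of the resistant mutant, with overall culture growth loss under a set limit; inconclusive = no clear call, values can overlap the other calls; inactive = the rest.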 Only a sample is shown.

For the compound `CCc1ccc(CN2CCCC(CNS(=O)(=O)c3ccc(OC)cc3)C2)cc1` (stereo not drawn), in experiment [1], the activity change is -13.3% and the compound was called inactive. In addition, the activity change in experiment [2] was 9.56%.

For the compound `COc1ccc(OC)c(NC(=O)COc2ccc(S(=O)(=O)NC(C)C)cc2)c1`, in experiment [1], the activity change is -14.2% and the compound was classed as inactive.

Consider `O=C1CCCc2ccccc2N1Cc1ccccc1`, for which, in experiment [1], the activity change is -14.6% and the result was inactive.

In the case of `Cc1cccc(CN2C(=O)c3ccccc3Sc3ccc(C(=O)O)cc32)c1`, in experiment [1], the activity change is -13.7% and the call was inactive.

With `Cc1noc(C)c1NC(=O)Nc1ccc2c(c1)C(=O)N([C@@H](C)CO)C[C@@H](C)[C@H](CN(C)C(=O)Nc1ccc3c(c1)OCO3)OCCCC[C@@H](C)O2`, in experiment [1], the activity change is -13.2% and the compound was called inactive. Also, in experiment [2], the activity change came out at 26.4%.

`C=CCn1c(C)cc(C(=O)CSc2nnc(C3CC3)n2C2CC2)c1C`: in experiment [1], the activity change is -20.6% and the outcome was inactive. For the same compound, the activity change in experiment [2] is -37.4%.

As for `CN(C)S(=O)(=O)N1CCN(c2ccccc2Cl)CC1`, the activity change in experiment [1] is -14.9%; in experiment [2], -15.7%. Also, the compound was called inactive in experiment [1].

Regarding `O=C(c1ccc(-n2cccn2)cc1)N1CCc2ccccc2C1`, in experiment [1], the activity change was -28.7% and the call was inactive. Further, the activity change in experiment [2] is -27.7%.

In the case of `Cc1onc(-c2ccccc2Cl)c1C(=O)Nc1ccc(Cl)cn1`, in experiment [1], the activity change is -9.88% and the result was inactive.

On to `COc1cc(C#N)ccc1OCC(=O)Nc1cccc(S(=O)(=O)N2CCCC2)c1`, for which, in experiment [1], the activity change is -1.82% and the outcome was inactive. For the same compound, the activity change in experiment [2] is -20.8%.

For the compound `COc1ccc(C2CC(=O)Oc3cc(C)cc(C)c32)cc1` (stereo not drawn), in experiment [1], the activity change is -0.711% and the result was inactive. Moreover, the activity change in experiment [2] is 12.7%.

Turning to `O=C(Nc1cc(S(=O)(=O)N2CCOCC2)ccc1N1CCOCC1)c1ccc([N+](=O)[O-])s1`, in experiment [1], the activity change was -3.16% and the outcome was inactive. Besides, the activity change in experiment [2] was determined as 13.2%.

On to `COc1ccccc1Cc1c(-c2ccc(F)cc2)nc2ccc(Br)cn12`, for which, in experiment [1], the activity change is -10.3% and the result was inactive.

Regarding `CN(C)CCNc1ncnc2c1sc1nc(N3CCCC3)c3c(c12)CC(C)(C)OC3`, the values for the activity change in experiment [1] and in experiment [2] were -21.5% and -11.2%, respectively. Moreover, the compound was classed as inactive in experiment [1].

As for `Cc1ccccc1NC(=O)c1ccccc1N(C)S(=O)(=O)c1ccccc1`, in experiment [1], the activity change was -14.8% and the result was inactive. The activity change in experiment [2] is -11.7%.

Turning to `O=C1OC[C@@H]2CCCN2C(=O)[C@@H](CC(=O)N(CCO)Cc2ccccc2)C/C=C\C[C@H]1Cc1ccc(F)cc1`, in experiment [1], the activity change is -20.1% and the compound was called inactive. For the same compound, the activity change in experiment [2] is -35.1%.

With `COc1cccc(CN(C)Cc2nc(Cc3ccccc3Cl)no2)c1`, the activity change is -26.5% in experiment [1] and 24.2% in experiment [2]. The result in experiment [1] was inactive.

In the case of `CC(CCc1ccccc1)NC(=O)CCC1CCCC1` (stereo not drawn), in experiment [1], the activity change was -8.51% and the compound was classed as inactive. For the same compound, the activity change in experiment [2] came to 4.55%.

For the compound `CCNC(=O)C1(C)CCCN(Cc2cccc3ccccc23)C1` (stereo not drawn), in experiment [1], the activity change turned out to be 1.55% and the outcome was inactive. The activity change in experiment [2] turned out to be 69.8%.

`CCS(=O)(=O)N1CCN(c2ccnc3cc(Cl)ccc23)CC1`: in experiment [1], the activity change is -3.73% and the call was inactive. Moreover, in experiment [2], the activity change amounted to 61.1%.

Regarding `Cc1ccc(-n2cc(CNCCN3CCOC3=O)c(-c3ccc(F)cc3)n2)cc1`, in experiment [1], the activity change is -3.42% and the result was inactive. Moreover, the activity change in experiment [2] stood at 31.2%.

With `Cc1cc(C)cc(NS(=O)(=O)c2cc(C(=O)NCc3ccccn3)ccc2Cl)c1`, the figures for the activity change in experiment [1] and in experiment [2] were -24.9% and -5.16%, respectively. For the same compound, the compound was called inactive in experiment [1].

Regarding `CCn1c(COc2cccc(OC)c2)nnc1SCC(=O)Nc1cc(OC)ccc1OC`, the activity change in experiment [1] is -38.2%; in experiment [2], -20.2%. Also, the result in experiment [1] was inactive.

Take `C[C@@H]1CN([C@@H](C)CO)S(=O)(=O)c2ccc(Br)cc2O[C@H]1CN(C)C(=O)c1ccccc1`: in experiment [1], the activity change is -2.07% and the call was inactive.

Consider `C[C@@H]1CCCCO[C@H](CN(C)C)[C@@H](C)CN([C@H](C)CO)C(=O)c2cc(NC(=O)Nc3cccc4ccccc34)ccc2O1`, for which, in experiment [1], the activity change worked out at 8.4% and the result was inactive. For the same compound, the activity change in experiment [2] stood at 44.4%.

`O=C(C[n+]1cc(-c2ccc(F)cc2)n2c1CCC2)c1cccs1`: in experiment [1], the activity change is 2.39% and the outcome was inactive. Besides, in experiment [2], the activity change stood at 21.5%.

Consider `C[C@H](CO)N1C[C@H](C)[C@H](CN(C)C(=O)Nc2ccc3c(c2)OCO3)Oc2c(NC(=O)Nc3ccccc3)cccc2C1=O`, for which, in experiment [1], the activity change was -5.63% and the result was inactive. In addition, in experiment [2], the activity change came to 44%.

In the case of `Cc1ccc2oc(=O)n(CCCOc3ccccc3C)c2c1`, in experiment [1], the activity change was -15.8% and the outcome was inactive. In addition, the activity change in experiment [2] is -0.57%.

On to `COc1ccc(CN2CCC3CC2c2cc(Cl)ccc23)cc1` (stereo not drawn), for which, in experiment [1], the activity change is -30.7% and the compound was classed as inactive. In experiment [2], the activity change was -4.61%.

Regarding `NS(=O)(=O)c1cc(C(=O)OCC(=O)Nc2ccccc2[N+](=O)[O-])ccc1Cl`, the activity change is -8.81% in experiment [1] and 1.48% in experiment [2]. The compound was classed as inactive in experiment [1].

Take `CC(=O)Oc1ccc(N(c2ccccc2)S(=O)(=O)c2ccc(C)cc2)cc1`: in experiment [1], the activity change is -32.3% and the compound was classed as inactive.

As to `COc1ccc(NC(=O)Nc2cccc3c2O[C@H](CN(C)S(=O)(=O)c2ccc(Cl)cc2)[C@@H](C)CN([C@@H](C)CO)C3=O)cc1`, in experiment [1], the activity change is -2.69% and the compound was called inactive. For the same compound, the activity change in experiment [2] was -5.12%.

On to `O=C(O)c1ccccc1Nc1cc(Cl)c2nonc2c1[N+](=O)[O-]`, for which, in experiment [1], the activity change is -25.7% and the result was inactive.

Regarding `C[C@@H]1CCCCO[C@H](CN(C)C)[C@H](C)CN([C@@H](C)CO)C(=O)c2cc(NC(=O)Nc3cccc4ccccc34)ccc2O1`, the activity change in experiment [1] amounted to 4.86%; in experiment [2] it was 1.63%. In addition, the call in experiment [1] was inactive.

With `COc1ccc(C#Cc2ccc([C@@H]3[C@@H](CO)N4CCCCN(C(=O)Nc5ccc(F)cc5)C[C@H]34)cc2)cc1`, the values for the activity change in experiment [1] and in experiment [2] were -49.7% and 97.4%, respectively. For the same compound, in experiment [1], the compound was classed as inactive.

`Cc1cccc(Oc2ccc(NC(=O)c3ccccc3C(=O)O)cc2)c1`: in experiment [1], the activity change is -16.2% and the result was inactive.

Turning to `CCOCC(=O)Nc1c(C(=O)Nc2ccc3c(c2)OCCO3)oc2ccccc12`, the activity change in experiment [1] was -44.7%; in experiment [2] it was 4.56%. In addition, the outcome in experiment [1] was inactive.

Take `COc1cc2c(c(OC)c1OC)C(c1ccc3c(c1)OCO3)CC(=O)O2` (stereo not drawn): in experiment [1], the activity change is -14.3% and the call was inactive. For the same compound, the activity change in experiment [2] stood at 37.2%.

Consider `CCC(C)c1ccccc1NC(=O)c1cccc(-n2cnnn2)c1` (stereo not drawn), for which, in experiment [1], the activity change is -13.9% and the call was inactive. The activity change in experiment [2] was -4.87%.
